In ChEMBL document CHEMBL4808148, “HDAC6 screening dataset using tau-based substrate in an enzymatic assay yields selective inhibitors and activators” (2021):
In all, about 5,600 compounds went through this assay and about 390 (7%) showed an effect of 50% or more. The entries come from a sample that favours strong results as a whole. Non-standard residues stand in square brackets, D forms with d. Residues, ends and D or L forms follow the SMILES beside them. dTrp(2-Me) = Cc1[nH]c2ccccc2c1C[C@@H](N)C(=O)O

Key:
[1] = molecular target: T1, Protein deacetylase HDAC6 (Homo sapiens) (UniProt Q9UBN7); settings: at 10 µM
T1 sequence (whole entry): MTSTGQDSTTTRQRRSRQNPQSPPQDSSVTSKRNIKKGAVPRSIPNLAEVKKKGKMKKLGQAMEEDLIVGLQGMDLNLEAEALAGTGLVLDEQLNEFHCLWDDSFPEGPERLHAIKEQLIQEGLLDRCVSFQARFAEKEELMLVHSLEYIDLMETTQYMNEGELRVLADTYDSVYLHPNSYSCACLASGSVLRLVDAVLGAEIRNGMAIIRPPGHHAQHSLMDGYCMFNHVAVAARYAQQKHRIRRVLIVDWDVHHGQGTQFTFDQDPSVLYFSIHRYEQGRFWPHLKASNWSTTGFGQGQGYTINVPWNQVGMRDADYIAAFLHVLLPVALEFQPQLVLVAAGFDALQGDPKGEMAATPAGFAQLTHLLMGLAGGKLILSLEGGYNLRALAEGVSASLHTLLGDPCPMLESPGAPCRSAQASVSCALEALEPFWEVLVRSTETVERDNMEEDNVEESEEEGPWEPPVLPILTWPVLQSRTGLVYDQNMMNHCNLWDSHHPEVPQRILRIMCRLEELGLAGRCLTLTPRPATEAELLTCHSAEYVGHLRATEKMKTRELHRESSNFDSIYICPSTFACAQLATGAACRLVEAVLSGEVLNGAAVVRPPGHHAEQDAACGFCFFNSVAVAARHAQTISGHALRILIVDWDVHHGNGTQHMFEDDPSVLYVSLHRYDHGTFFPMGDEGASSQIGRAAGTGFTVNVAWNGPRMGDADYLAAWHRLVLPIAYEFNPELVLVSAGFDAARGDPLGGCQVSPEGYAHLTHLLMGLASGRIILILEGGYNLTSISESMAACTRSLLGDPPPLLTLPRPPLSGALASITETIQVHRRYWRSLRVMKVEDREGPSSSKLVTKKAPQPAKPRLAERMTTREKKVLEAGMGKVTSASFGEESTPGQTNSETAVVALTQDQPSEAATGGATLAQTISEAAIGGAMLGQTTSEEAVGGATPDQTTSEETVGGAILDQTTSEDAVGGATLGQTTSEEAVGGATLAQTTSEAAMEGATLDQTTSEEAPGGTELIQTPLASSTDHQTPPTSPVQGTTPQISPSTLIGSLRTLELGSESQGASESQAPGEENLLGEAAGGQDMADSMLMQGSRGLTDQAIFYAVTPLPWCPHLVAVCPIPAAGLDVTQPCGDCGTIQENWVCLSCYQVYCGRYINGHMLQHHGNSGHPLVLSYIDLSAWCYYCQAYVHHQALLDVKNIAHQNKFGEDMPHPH

[2] = molecular target: Protein deacetylase HDAC6 (Homo sapiens) (UniProt Q9UBN7); settings: at 10 µM; remark: listed apart in the source

Compound | inhibition [1] | inhibition [2]
O=C(NCCS(=O)(=O)c1ccc(C(F)(F)F)cn1)c1ccc(Cl)cc1 | -5.62% | –
CC(C)Oc1ccc2c(=O)c3cc(C(=O)O)ccc3oc2c1 | 87.4% | –
COc1cc(CCc2cc(NC(=O)c3ccc(N4C[C@@H](C)N[C@@H](C)C4)cc3)n[nH]2)cc(OC)c1 | 2.96% | –
C=CCNc1nc(NCC=C)nc(N2CCN(C(c3ccc(F)cc3)c3ccc(F)cc3)CC2)n1 | -4.35% | –
CCCC(=O)Nc1ncnc2c1ncn2C1O[C@@H]2COP(=O)(O)O[C@H]2[C@H]1OC(=O)CCC (some centres not stated) | 3.41% | –
O[C@H]1[C@H](O)[C@@H](O)[C@H](O)[C@@H](O)[C@H]1O | 22.8% | –
O=C(O)CNC(=O)c1nc(Cl)c2ccccc2c1O | -6.14% | –
CC(C)(C)c1cc(C(=O)/C(C#N)=N/Nc2cccc(Cl)c2)no1 | 58.9% | –
CN(C)CCC1(c2ccc(Cl)cc2)Cc2ccccc2C(=O)O1 (racemic) | 3.8% | –
Nc1nnc(Sc2ncc([N+](=O)[O-])s2)s1 | 34.9% | –
CC(=O)Oc1ccccc1C(=O)Nc1ccccc1 | 87.4% | –
C[C@@]12CCC3[C@@](CC[C@@H]4[C@](C)(C(=O)O)CCC[C@@]34C)(CC1=O)C2 (some centres not stated) | 11.5% | –
CNCC(=O)O | 15.9% | –
Cc1cc(C)c(N)c(C#Cc2cccc(F)c2)n1 | 103% | –
Cn1ccnc1S | -0.6% | –
CC(N)CCCC(C)(C)O (configuration not stated) | 6.48% | –
AURANOFIN, CHEMBL1366 | – | -8.98%
COc1ccncc1C(=O)NC(=O)Nc1ccc(-c2ccccc2)c(C(F)(F)F)c1 | 9.55% | –
Nc1ccncc1N | 42.8% | –
OCc1cc(C(O)CNCCCCCCOCCCCc2ccccc2)ccc1O (configuration not stated) | -5.85% | –
CCOC(=O)C1=CCCC[C@H]1S(=O)(=O)Nc1ccc(F)cc1Cl | -6.94% | –
O=C(/C=C/c1ccc(O)c(O)c1)c1ccc(O)cc1O | 97.5% | –
O=C(O)C(O)Cc1ccc(O)c(O)c1 (configuration not stated) | 15.4% | –
COc1cc(C(=O)O)ccc1NC(=O)[C@@H]1N[C@@H](CC(C)(C)C)[C@](C#N)(c2ccc(Cl)cc2F)[C@H]1c1cccc(Cl)c1F | 11.2% | –
COc1ccc(-c2coc3cc(O)ccc3c2=O)cc1 | 99.6% | –
COc1ccc(C(=O)c2ccc(C)cc2)c(O)c1 | 50.7% | –

Compound | inhibition [1] | inhibition [2]
Antimonyl (potassium tartrate trihydrate), CHEMBL2097098 | – | 13.3%
COC1/C=C\OC2(C)Oc3c(C)c(O)c4c(O)c(cc(O)c4c3C2=O)NC(=O)/C(C)=C\C=C/C(C)C(O)C(C)C(O)C(C)C(OC(C)=O)C1C (configuration not stated) | 5.48% | –
C#Cc1cccc(Nc2ncnc3cc(OC)c(OCCCCCCC(=O)NO)cc23)c1 | 101% | –
Cc1[nH]c2ccccc2c1C[C@@H](NC(=O)[C@@H](N)Cc1c[nH]cn1)C(=O)N[C@@H](C)C(=O)N[C@@H](Cc1c[nH]c2ccccc12)C(=O)N[C@H](Cc1ccccc1)C(=O)N[C@@H](CCCCN)C(N)=O (H-H[dTrp(2-Me)]AW[dF]K-NH2) | -0.06% | –
Cc1cn([C@H]2C=C[C@@H](CO)O2)c(=O)[nH]c1=O | 102% | –
Cc1c(-c2ccc(-c3ccccc3F)cc2)nc2ccc(F)cc2c1C(=O)O | -9.14% | –
CCCCCCC[N+](CC)(CC)CCCCc1ccc(Cl)cc1 | 11% | –
Cc1coc2c1C(=O)C(=O)c1c-2ccc2c1CCCC2(C)C | 42% | –
CNC(=O)c1ccc2cc(C3(O)CCn4cncc43)ccc2c1 (configuration not stated) | 25.9% | –
COc1cccc(OC)c1-c1cc(C(=O)N[C@@H](CC(C)C)C(=O)O)nn1-c1ccnc2cc(Cl)ccc12 | 6.09% | –
O=C(Nc1ccc([N+](=O)[O-])cc1Cl)c1cc(Cl)ccc1O | 93.1% | –
Cc1sc(N)c(C(=O)c2cccc(C(F)(F)F)c2)c1C | 17.1% | –
N=C(N)NCCC(=O)O | 1.27% | –
Cc1ccc(N2CCN(CCC3NC(=O)c4ccccc43)CC2)cc1C (configuration not stated) | 0.62% | –
C=CCSCC1Nc2cc(Cl)c(S(N)(=O)=O)cc2S(=O)(=O)N1 (configuration not stated) | 12% | –
VERTEPORFIN, CHEMBL5314346 | – | 22.2%
BIS(MALTOLATO)OXOVANADIUM(IV), CHEMBL286447 | – | 51.3%
Nc1nc2cc(-c3ccc4ncc(C(=O)N5CCOCC5)n4c3)ccc2o1 | 17.8% | –
CC(CNS(=O)(=O)C(C)C)c1ccc(-c2ccc(C#N)cc2)cc1 (configuration not stated) | 23.9% | –
ANTIMONY POTASSIUM TARTRATE TRIHYDRATE, CHEMBL2097098 | – | 31.4%
CCCCCCCCCCCCCCCCCCCCCC(=O)O | -9.27% | –
Cn1cc(C(=O)OCC2CCN(CCNS(C)(=O)=O)CC2)c2ccccc21 | -8.82% | –
Cc1cnc(NC(=O)Nc2cc(Br)c(C)cc2OC[C@@H]2CNCCO2)cn1 | -8.01% | –
Nc1nc(=O)c2c([nH]1)NC[C@H](CNc1ccc(C(=O)N[C@@H](CCC(=O)O)C(=O)O)cc1)N2C=O | 3.47% | –
O=S(=O)(NC1CCNCC1)c1cc(S(=O)(=O)c2ccccc2)ccc1C(F)(F)F | -7.14% | –
CCCCN(CC)c1nc(C)nc2c1c(C)c(C)n2-c1c(C)cc(C)cc1C | 7.01% | –
